In PubChem BioAssay:
For part of these data: Entries with a potency or affinity are not part of this list. Active and inactive are the calls of the source.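 The calls were made as follows, unless noted: active = compound raising the membrane signal above positive-control mean plus 3 SD in both repeats, and a primary screen hit; inactive = the rest.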

Tests used:
[1] = system: TRPC4 beta (transient receptor potential cation channel C4), mouse; experiment: activators of mouse TRPC4 channel, confirmation, cell-based, Fluo4 calcium, HEK293 TRPC4beta/mu-opioid, duplicates, 10 µM (AID 2426;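 active = fluorescence ratio normalized to control raised more than 50% in primary screen plus both repeat runs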;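 as to activation: percent rise of integrated ratio over buffer wells lacking compound which define 0%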); conditions: Fluo4 calcium fluorescence, at 10 µM; stronger effect = higher value
[2] = system: transient receptor potential cation channel C4 beta (TRPC4), mouse; experiment: activators of mouse TRPC4 channel, confirmation, cell-based, second round, Fluo4, HEK293 TRPC4beta/mu-opioid, 1 µM (AID 2461;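 active = primary screen active and over 50% activation in each of two duplicate runs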;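 as to activation: 0% = wells without test compound as baseline of integrated fluorescence ratio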); conditions: Fluo4 calcium fluorescence, at 1 µM; stronger effect = higher value
[3] = system: TRPC4 (transient receptor potential cation channel C4 beta), mouse; experiment: positive allosteric modulators of mouse TRPC4, confirmation, cell-based, second round, Fluo-4, HEK293 TRPC4beta/mu-opioid, 1 µM (AID 2554;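 active = primary screen hit whose fluorescence ratio, in both repeats, exceeds the weak agonist control mean by 3 SD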); conditions: DAMGO EC20, Fluo-4 calcium flux, at 1 µM; stronger effect = higher value
[4] = system: TRPC4 beta (transient receptor potential cation channel C4), mouse; experiment: positive allosteric modulators of mouse TRPC4, confirmation, cell-based, Fluo-4, HEK293 TRPC4beta/mu-opioid (AID 2555;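 active = primary screen hit whose calcium fluorescence ratio, in both repeats, exceeds the weak agonist control mean by 3 SD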); conditions: DAMGO EC20, Fluo-4 calcium flux, at 10 µM; stronger effect = higher value
[5] = molecular target: Short transient receptor potential channel 4 (Mus musculus) (UniProt Q9QUQ5); experiment: inhibitors of mouse TRPC4 channel, confirmation, cell-based, Fluo4, HEK293 TRPC4beta/mu-opioid (AID 2636;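 active = calcium signal cut by more than 3 SD below the full-agonist control yet still positive, in both repeats and the earlier primary screen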); conditions: DAMGO, Fluo4 calcium flux, at 10 µM; stronger effect = higher value
[6] = molecular target: Short transient receptor potential channel 4 (Mus musculus) (UniProt Q9QUQ5); experiment: inhibitors of mouse TRPC4 channel, confirmation, cell-based, second round, Fluo4, HEK293 TRPC4beta/mu-opioid, 1 µM (AID 2637;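 active = calcium signal ratio cut to more than 3 SD under the fully stimulated control mean yet still positive, in both repeats and the primary screen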;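 as to inhibition: percent of integrated ratio relative to wells lacking test compound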); conditions: Fluo4 calcium flux, DAMGO, at 1 µM; stronger effect = higher value
[7] = molecular target: Short transient receptor potential channel 4 (Mus musculus) (UniProt Q9QUQ5); experiment: TRPC4 positive allosteric modulators, dose response, cell-based, HEK293 TRPC4/mu-opioid, Fluo-4 calcium, EC20 DAMGO (AID 434941;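 active = earlier screen potentiator hit that boosts the TRPC4 ion channel at some dose, with a dose response; inactive = no potentiation, no dose response, or not a prior hit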;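 also: calcium entry triggered by an EC20 dose of DAMGO at the co-expressed mu-opioid receptor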); conditions: HEK293 TRPC4/mu-opioid cells, Fluo-4 calcium fluorescence; series mostly up to 20 µM
[8] = molecular target: Short transient receptor potential channel 6 (Mus musculus) (UniProt Q61143); experiment: inhibition of mouse TRPC6 channel, confirmation, selectivity assay for TRPC4 inhibitor project, cell-based, HEK293, membrane potential dye, duplicate (AID 434948;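 active = active in primary screen and both duplicates, each dropping signal beyond three positive-control SD with fluorescence still positive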); conditions: HEK293 TRPC6, membrane potential dye fluorescence, at 10 µM, stimulated with maximal-effect acetylcholine; stronger effect = higher value
[9] = molecular target: Short transient receptor potential channel 6 (Mus musculus) (UniProt Q61143); experiment: activation of mouse TRPC6 channel, confirmation, selectivity assay for TRPC4 activator project, cell-based, HEK293, membrane potential dye, duplicate (AID 434950;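 active = membrane potential signal rise above negative control mean plus 3 SD in both duplicates, also active in the earlier TRPC4 screen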;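 as to activation: 0% = buffer only wells and 100% = acetylcholine maximal-effect wells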); conditions: HEK293 TRPC6, membrane potential fluorescence, at 10 µM; stronger effect = higher value
[10] = molecular target: Short transient receptor potential channel 6 (Mus musculus) (UniProt Q61143); experiment: TRPC6 potentiation by TRPC4 potentiator hits, confirmation, selectivity assay for TRPC4 potentiator project, HEK293 cells, membrane potential dye, duplicate (AID 434952); conditions: HEK293 TRPC6, membrane potential dye fluorescence, at 10 µM, maximal acetylcholine added after compound; stronger effect = higher value
[11] = molecular target: Short transient receptor potential channel 4 (Mus musculus) (UniProt Q9QUQ5); experiment: calcium flux activators in TRPC4/5HT1a cells, counter-screen for TRPC4 activator project, cell-based, second counter screen, HEK293 TRPC4/5HT1a, Fluo-4 (AID 434977;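 active = calcium signal rise above buffer-control mean plus 5 SD in both duplicates, and also a hit in the primary screen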;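 as to activation: plate controls were assay buffer for no effect and maximal serotonin response for full effect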); conditions: Fluo-4 calcium flux, at 10 µM; stronger effect = higher value
[12] = calcium flux inhibitors in TRPC4/5HT1a cells, confirmation, counter-screen for TRPC4 inhibitor project, cell-based, second counter screen, HEK293 TRPC4/5HT1a, Fluo-4 (AID 434978;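 active = primary screen active whose calcium signal fell more than 3 SD beyond the full-serotonin control mean in both duplicate plates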;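 as to outcome: serotonin given first at submaximal then at maximal dose after compound preincubation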); conditions: Fluo-4 calcium flux, at 10 µM, serotonin added to trigger calcium flux; stronger effect = higher value
[13] = system: TRPC4 (mouse), co-expressed with 5HT1a in HEK293; experiment: calcium flux potentiators in TRPC4/5HT1a cells, confirmation, counter-screen for TRPC4 potentiator project, cell-based, second counter screen, HEK293 TRPC4/5HT1a, Fluo-4 (AID 434979;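 active = signal rise over 3 SD above mean of control wells given weak agonist, in both repeats and first screen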); conditions: Fluo-4 calcium flux, at 10 µM, serotonin added at its EC20 dose; stronger effect = higher value
[14] = calcium flux activation in mu-opioid HEK293 cells, confirmation, counter-screen for TRPC4 activator project, cell-based, HEK293 mu-opioid receptor line (AID 449723;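 active = hit in primary screen, with calcium signal over 5 SD above buffer well mean in both duplicates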;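 also: counter screen cells carry the mu-opioid receptor alone and lack TRPC4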); conditions: Fluo-4 calcium fluorescence, at 10 µM; stronger effect = higher value
[15] = calcium flux enhancement in mu-opioid HEK293 cells, confirmation, counter-screen for TRPC4 allosteric potentiator project, cell-based, HEK293 mu-opioid receptor line (AID 449724;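 active = calcium signal rise more than 3 SD above the low-dose agonist control mean, in both duplicate plates and the primary screen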); conditions: Fluo-4 calcium flux, at 10 µM, compound added before EC20 DAMGO stimulus; stronger effect = higher value

Sequence of Short transient receptor potential channel 6 (Mus musculus) (Q61143 whole entry, looked up): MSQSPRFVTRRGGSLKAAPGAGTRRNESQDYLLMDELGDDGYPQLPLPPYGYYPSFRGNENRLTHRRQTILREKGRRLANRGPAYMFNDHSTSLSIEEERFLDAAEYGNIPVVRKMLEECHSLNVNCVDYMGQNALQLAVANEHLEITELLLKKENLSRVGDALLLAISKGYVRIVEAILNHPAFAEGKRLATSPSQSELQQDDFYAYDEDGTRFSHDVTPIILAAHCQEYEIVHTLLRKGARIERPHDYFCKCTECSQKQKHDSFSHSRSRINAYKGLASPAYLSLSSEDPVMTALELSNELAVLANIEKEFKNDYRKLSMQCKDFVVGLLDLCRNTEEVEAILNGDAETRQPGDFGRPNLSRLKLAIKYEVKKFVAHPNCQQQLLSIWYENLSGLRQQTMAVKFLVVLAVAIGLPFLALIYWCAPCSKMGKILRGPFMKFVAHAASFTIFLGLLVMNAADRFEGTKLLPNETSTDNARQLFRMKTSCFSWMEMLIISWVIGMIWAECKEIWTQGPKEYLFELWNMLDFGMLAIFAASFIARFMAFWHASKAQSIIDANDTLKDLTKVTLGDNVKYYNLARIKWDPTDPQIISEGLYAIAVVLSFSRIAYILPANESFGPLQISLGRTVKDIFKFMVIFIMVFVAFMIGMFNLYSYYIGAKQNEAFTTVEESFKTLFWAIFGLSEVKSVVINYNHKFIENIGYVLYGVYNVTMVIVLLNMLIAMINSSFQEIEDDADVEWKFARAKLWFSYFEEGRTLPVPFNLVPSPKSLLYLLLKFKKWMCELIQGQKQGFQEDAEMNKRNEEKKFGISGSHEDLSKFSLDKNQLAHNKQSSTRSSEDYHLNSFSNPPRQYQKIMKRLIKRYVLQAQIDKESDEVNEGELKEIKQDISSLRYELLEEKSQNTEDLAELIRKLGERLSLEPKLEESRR
Sequence of Short transient receptor potential channel 4 (Mus musculus) (Q9QUQ5 whole entry, looked up): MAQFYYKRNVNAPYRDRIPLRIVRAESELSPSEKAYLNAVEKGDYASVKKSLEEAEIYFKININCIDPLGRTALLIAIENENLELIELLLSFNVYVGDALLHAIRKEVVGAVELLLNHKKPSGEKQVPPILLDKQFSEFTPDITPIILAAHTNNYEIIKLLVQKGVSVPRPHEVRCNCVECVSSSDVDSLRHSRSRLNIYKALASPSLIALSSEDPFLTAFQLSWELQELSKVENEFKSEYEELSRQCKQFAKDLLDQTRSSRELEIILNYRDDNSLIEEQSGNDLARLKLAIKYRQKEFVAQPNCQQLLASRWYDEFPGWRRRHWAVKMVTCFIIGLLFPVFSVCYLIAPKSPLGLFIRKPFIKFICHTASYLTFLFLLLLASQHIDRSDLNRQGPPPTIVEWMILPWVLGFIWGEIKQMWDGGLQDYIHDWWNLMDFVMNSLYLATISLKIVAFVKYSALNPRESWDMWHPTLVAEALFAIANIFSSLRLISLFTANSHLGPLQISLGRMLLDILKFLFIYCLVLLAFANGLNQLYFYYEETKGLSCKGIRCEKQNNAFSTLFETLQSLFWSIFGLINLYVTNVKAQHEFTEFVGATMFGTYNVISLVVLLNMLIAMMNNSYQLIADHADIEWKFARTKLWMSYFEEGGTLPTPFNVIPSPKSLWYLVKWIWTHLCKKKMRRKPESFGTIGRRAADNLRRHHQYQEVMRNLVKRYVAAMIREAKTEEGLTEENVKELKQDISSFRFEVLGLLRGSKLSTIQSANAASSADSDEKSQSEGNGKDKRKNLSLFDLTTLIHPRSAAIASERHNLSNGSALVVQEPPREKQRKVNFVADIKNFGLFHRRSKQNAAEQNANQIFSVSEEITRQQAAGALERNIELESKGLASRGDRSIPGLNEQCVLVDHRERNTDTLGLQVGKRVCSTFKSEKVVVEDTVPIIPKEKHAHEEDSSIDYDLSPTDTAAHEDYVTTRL

Cc1c(C(=O)N(Cc2cccs2)C2CCS(=O)(=O)C2)oc2ccccc12 (stereo not given)
inactive: outcome [1] | outcome [2] | outcome [3] | outcome [4] | outcome [6] | outcome [7] | outcome [8] | outcome [10] | outcome [11] | outcome [12] | outcome [13] | outcome [14] | outcome [15]
active: inhibition [5] 97% | activation [9] 56.5%

C/C(=N/NC(=O)c1ccc(Cn2cccn2)o1)c1cccc(NC(=O)c2ccncc2)c1
active: activation [1] 100% | inhibition [5] 97% | activation [9] 49% | activation [11] 11.3%
inactive: outcome [2] | outcome [3] | outcome [4] | outcome [6] | outcome [7] | outcome [8] | outcome [10] | outcome [12] | outcome [13] | outcome [14] | outcome [15]

CC1CCCN(CCOCCOc2ccccc2-c2ccccc2)C1 (stereo not given)
inactive: outcome [1] | outcome [2] | outcome [3] | outcome [4] | outcome [7] | outcome [8] | outcome [10] | outcome [11] | outcome [13] | outcome [14] | outcome [15]
active: inhibition [5] 90% | inhibition [6] 53% | activation [9] 82% | inhibition [12] 30.7%

Cc1ccc2c(nc3s/c(=C\c4ccc(-c5ccccc5C(=O)O)o4)c(=O)n32)c1C
inactive: outcome [2] | outcome [3] | outcome [4] | outcome [5] | outcome [6] | outcome [7] | outcome [8] | outcome [10] | outcome [13] | outcome [15]
active: activation [1] 232% | activation [9] 805% | activation [11] 182% | inhibition [12] 28.9% | activation [14] 203%

CCCCC(c1nnnn1CC1CCCO1)N1CCN(Cc2ccccc2)CC1 (stereo not given)
active: inhibition [5] 84% | activation [9] 64.5%
inactive: outcome [1] | outcome [2] | outcome [3] | outcome [4] | outcome [6] | outcome [7] | outcome [8] | outcome [10] | outcome [11] | outcome [12] | outcome [13] | outcome [14] | outcome [15]

CCn1cc(CN2CCC(n3nccc3NC(=O)CCCc3ccccc3)CC2)cn1
inactive: outcome [1] | outcome [2] | outcome [3] | outcome [4] | outcome [7] | outcome [8] | outcome [10] | outcome [11] | outcome [12] | outcome [13] | outcome [14] | outcome [15]
active: inhibition [5] 95% | inhibition [6] 58% | activation [9] 36%

Clc1ccc(COn2c(-c3ccc(Cl)cc3Cl)nc3ncccc32)cc1
active: activation [1] 74% | activation [9] 54%
inactive: outcome [2] | outcome [3] | outcome [4] | outcome [5] | outcome [6] | outcome [7] | outcome [8] | outcome [10] | outcome [11] | outcome [12] | outcome [13] | outcome [14] | outcome [15]

Cc1ccc(S(=O)(=O)Nc2cccc(C(=O)NCC(c3ccccc3)N(C)C)c2)cc1F (stereo not given)
inactive: outcome [2] | outcome [3] | outcome [4] | outcome [5] | outcome [7] | outcome [8] | outcome [10] | outcome [11] | outcome [12] | outcome [13] | outcome [14] | outcome [15]
active: activation [1] 84% | inhibition [6] 78% | activation [9] 37.5%

CN(C)C1(CNC(=O)CC(NC(=O)c2ccccc2Cl)c2ccccc2)CCCCC1 (stereo not given)
active: inhibition [5] 88% | inhibition [6] 78% | activation [9] 44.5%
inactive: outcome [1] | outcome [2] | outcome [3] | outcome [4] | outcome [7] | outcome [8] | outcome [10] | outcome [11] | outcome [12] | outcome [13] | outcome [14] | outcome [15]

COc1ccc(/C=C/C(=O)Nc2ccccc2C(=O)NCC(c2ccc(OC)cc2)N(C)C)cc1 (stereo not given)
active: inhibition [5] 101% | inhibition [6] 81%
inactive: outcome [1] | outcome [2] | outcome [3] | outcome [4] | outcome [7] | outcome [8] | outcome [9] | outcome [10] | outcome [11] | outcome [12] | outcome [13] | outcome [14] | outcome [15]

CN(C)C(CNC(=O)c1ccc(C(F)(F)F)cc1)c1ccco1 (stereo not given)
inactive: outcome [2] | outcome [3] | outcome [4] | outcome [7] | outcome [8] | outcome [10] | outcome [11] | outcome [12] | outcome [13] | outcome [14] | outcome [15]
active: activation [1] 55% | inhibition [5] 96% | inhibition [6] 92% | activation [9] 28.5%

CCn1c(SCC(=O)c2cc(C)n(CC3CCCO3)c2C)nc2ccccc21 (stereo not given)
inactive: outcome [1] | outcome [2] | outcome [3] | outcome [4] | outcome [6] | outcome [7] | outcome [8] | outcome [10] | outcome [11] | outcome [12] | outcome [13] | outcome [14] | outcome [15]
active: inhibition [5] 69% | activation [9] 65%

COc1ccc(C(CNC(=O)c2cccc3cccnc23)N(C)C)cc1 (stereo not given)
active: activation [1] 132% | inhibition [6] 80% | activation [9] 33%
inactive: outcome [2] | outcome [3] | outcome [4] | outcome [5] | outcome [7] | outcome [8] | outcome [10] | outcome [11] | outcome [12] | outcome [13] | outcome [14] | outcome [15]

COc1ccc(C(CNC(=O)Cc2ccc3ccccc3c2)N(C)C)cc1 (stereo not given)
active: activation [1] 171% | activation [2] 88% | inhibition [6] 98% | activation [9] 55.5%
inactive: outcome [3] | outcome [4] | outcome [5] | outcome [7] | outcome [8] | outcome [10] | outcome [11] | outcome [12] | outcome [13] | outcome [14] | outcome [15]
